What all share (details): concentration: 1 μM, replicates: in singlicate; n = 1
In experiment [1] the test system is T1, ERK4.
T1 construct: gene MAPK4

Experiment [2] deals with T2, ERK5.
T2 construct: gene MAPK7

Experiment [3] concerns T3, ERK8.
T3 construct: gene MAPK15

Experiment [4] concerns ERN1.
The subject of experiment [5] is T4, FAK.
T4 construct: gene PTK2

Experiment [6] has as its system FER.
Experiment [7] concerns FES.
Experiment [8] deals with FGFR1.
The subject of experiment [9] is FGFR2.
In experiment [10] the test system is FGFR3.
For experiment [11], the system named is FGFR4.
The subject of experiment [12] is FGR.
Experiment [13] deals with FLT1.
For experiment [14], the system named is FLT3-autoinhibited.
The test system of experiment [15] is FLT3.
The subject of experiment [16] is FLT4.
For experiment [17], the system named is FRK.
Experiment [18] relates to FYN.
The test system of experiment [19] is GAK.
The subject of experiment [20] is T5, GCN2(Kin.Dom.2,S808G).
T5 construct: gene EIF2AK4
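Further: KINOMEscan kinase panel screen.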

`CNc1nccc(-c2c(-c3ccc(F)cc3)ncn2C2CCN(C)CC2)n1` [SB-222903]: the “%Inh” value in experiment [1] worked out at 0%; in [2], 9%; in [3], 6%; in experiment [4], 0%; in experiment [5] it was 43%; in experiment [6], 0%. For the same compound, the “%Inh” value in experiment [7], in [8], in [9], in experiment [10], in experiment [11] and in experiment [12] was 0% throughout. Moreover, the “%Inh” value in experiment [13], in experiment [14], in experiment [15], in [16], in experiment [17] and in experiment [18] was 0% throughout. Further, the “%Inh” value amounted to 6% in experiment [19] and 3% in experiment [20].
As for `CS(=O)(=O)CCNCc1ccc(-c2ccc3ncnc(Nc4ccc(OCc5ccccc5)c(Cl)c4)c3c2)o1.Cl` [GW574783], the “%Inh” value in experiment [1] is 0%; in [2], 0%; in [3], 15%; in [4] it was 0%; in experiment [5] it was 11%; in experiment [6], 14%. In addition, the “%Inh” value in experiment [7] is recorded as 0%; in [8] it was 0%; in [9], 0%; in experiment [10] it was 12%; in experiment [11], 0%; in experiment [12], 9%. The “%Inh” value in [13] was determined as 26%; in experiment [14], 0%; in experiment [15], 11%; in [16] it was 0%; in experiment [17] it was 0%; in experiment [18], 14%. Moreover, the “%Inh” value in [19] is 0%; in experiment [20] it was 16%.
As to `Cc1ccc(O)cc1Nc1cc(C(F)(F)F)nc2ccc(-c3ccncc3)cc12` [GW630823], the “%Inh” value is recorded as 5% in [1]; 9% in experiment [2]; 7% in experiment [3]; 0% in experiment [4]; 3% in experiment [5]; 1% in [6]. For the same compound, the “%Inh” value is given as 6% in [7]; 0% in experiment [8]; 4% in [9]; 0% in [10]; 5% in experiment [11]; 22% in experiment [12]. Further, the “%Inh” value in experiment [13] was found to be 14%; in experiment [14], 0%; in [15], 27%; in experiment [16] it was 13%; in [17] it was 14%; in [18] it was 7%. The entries for the “%Inh” value in experiment [19] and in experiment [20] were 4% and 0%, respectively.
With `Cl.Cn1ccc(-c2cccc(Nc3ccnc4cc(-c5nccs5)ccc34)c2)n1` [GW525701], the “%Inh” value worked out at 9% in experiment [1]; 0% in [2]; 0% in experiment [3]; 0% in experiment [4]; 0% in [5]; 8% in [6]. Besides, the “%Inh” value in experiment [7] is given as 22%; in [8] it was 0%; in [9] it was 0%; in experiment [10], 11%; in experiment [11], 0%; in [12], 53%. The “%Inh” value is 0% in experiment [13]; 0% in [14]; 0% in experiment [15]; 7% in experiment [16]; 0% in experiment [17]; 3% in experiment [18]. Besides, the “%Inh” value in [19] is given as 19%; in [20], 0%.
For `Nc1nccc2scc(-c3ccc4c(c3)CCN4C(=O)Cc3cc(F)ccc3F)c12` [GSK2587663], the “%Inh” value in experiment [1] is given as 0%; in experiment [2] it was 0%; in experiment [3], 14%; in [4], 2%; in experiment [5] it was 0%; in [6], 26%. For the same compound, the “%Inh” value in experiment [7] is 18%; in experiment [8] it was 0%; in experiment [9], 1%; in experiment [10], 9%; in [11], 7%; in experiment [12], 40%. In addition, the “%Inh” value in experiment [13] was determined as 37%; in experiment [14] it was 0%; in [15] it was 0%; in [16] it was 0%; in experiment [17], 11%; in experiment [18] it was 12%. The “%Inh” value in [19] is reported as 0%; in experiment [20], 13%.
`N#Cc1ccc(Oc2ccc(Nc3ncnc4cc[nH]c34)cc2Cl)cc1`: the “%Inh” value was found to be 17% in [1]; 20% in [2]; 12% in experiment [3]; 8% in experiment [4]; 8% in experiment [5]; 0% in experiment [6]. Moreover, the “%Inh” value in experiment [7] is listed as 17%; in experiment [8], 9%; in experiment [9], 1%; in experiment [10], 8%; in [11] it was 27%; in [12], 22%. Further, the “%Inh” value was found to be 8% in experiment [13]; 15% in experiment [14]; 10% in experiment [15]; 0% in experiment [16]; 23% in experiment [17]; 20% in experiment [18]. Moreover, the “%Inh” value in experiment [19] was determined as 17%; in experiment [20], 10%.
For the compound `c1ccc(-c2ccc3c(-c4ccnc(Nc5ccc6c(c5)OCCO6)n4)cnn3n2)cc1` [GW818941], the “%Inh” value in [1] was 0%; in experiment [2] it was 0%; in experiment [3], 92.7%; in experiment [4] it was 0%; in [5], 6%; in experiment [6], 23%. Moreover, the “%Inh” value is recorded as 0% in [7]; 18% in experiment [8]; 0% in experiment [9]; 15% in experiment [10]; 10% in experiment [11]; 23% in [12]. The “%Inh” value came out at 31% in experiment [13]; 18% in [14]; 36% in experiment [15]; 36% in [16]; 9% in experiment [17]; 32% in experiment [18]. Also, the “%Inh” value stood at 28% in experiment [19] and 11% in experiment [20].
Consider `CCCc1ccc(S(=O)(=O)NC2CCN(c3ccnc(Nc4ccc(OC)cc4)n3)C2)cc1` (stereo not shown) [GSK1379737], for which the “%Inh” value came to 17% in [1]; 0% in experiment [2]; 0% in experiment [3]; 0% in [4]; 0% in experiment [5]; 12% in [6]. For the same compound, the “%Inh” value in experiment [7] is given as 0%; in experiment [8], 0%; in experiment [9] it was 0%; in experiment [10] it was 0%; in [11], 8%; in experiment [12], 12%. The “%Inh” value is reported as 3% in experiment [13]; 0% in experiment [14]; 26% in [15]; 9% in experiment [16]; 0% in experiment [17]; 7% in [18]. The “%Inh” value was 0% in experiment [19] and 33% in experiment [20].
Regarding `COC(=O)c1c(-c2ccccc2)c2cc(Cl)ccc2c(=O)n1Cc1ccc(S(C)(=O)=O)cc1`, the “%Inh” value in experiment [1] stood at 3%; in experiment [2], 13%; in experiment [3], 6%; in experiment [4] it was 13%; in experiment [5], 4%; in [6], 0%. Besides, the “%Inh” value in experiment [7] is given as 3%; in [8], 0%; in experiment [9], 8%; in experiment [10] it was 6%; in experiment [11], 6%; in [12], 0%. Besides, the “%Inh” value in [13] was determined as 0%; in [14], 2%; in experiment [15] it was 0%; in experiment [16], 8%; in experiment [17] it was 22%; in experiment [18] it was 0%. Moreover, the “%Inh” value in [19] is listed as 100%; in experiment [20] it was 0%.
In the case of `Clc1cc(Nc2ncnc3cc[nH]c23)ccc1OCc1ccccn1`, the “%Inh” value in experiment [1] was 27%; in [2], 13%; in [3], 6%; in experiment [4] it was 47%; in [5], 8%; in experiment [6], 1%. Moreover, the “%Inh” value was 22% in [7]; 5% in [8]; 8% in experiment [9]; 17% in experiment [10]; 4% in experiment [11]; 24% in experiment [12]. The “%Inh” value in [13] came to 0%; in experiment [14], 5%; in experiment [15], 7%; in [16], 0%; in [17] it was 15%; in experiment [18], 0%. Further, the “%Inh” value amounted to 3% in [19] and 0% in experiment [20].
`Cc1ccc(NC(=O)c2cccc(C#N)c2)cc1-c1ccc(C(=O)Nc2ccncc2)cc1` [GSK1398463]: the “%Inh” value in experiment [1] was found to be 25%; in experiment [2], 96.8%; in experiment [3], 38%; in [4], 15%; in [5] it was 0%; in experiment [6] it was 3%. For the same compound, the “%Inh” value in experiment [7] was found to be 17%; in experiment [8] it was 10%; in [9] it was 17%; in experiment [10], 33%; in experiment [11], 25%; in [12], 47%. Besides, the “%Inh” value in experiment [13] was found to be 33%; in experiment [14] it was 21%; in experiment [15], 0%; in [16] it was 12%; in [17], 92.9%; in experiment [18] it was 22%. Also, the “%Inh” value in experiment [19] amounted to 14%; in [20] it was 0%.
